About 3,700 (7%) of roughly 53,000 sequences were called active.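 The calls were made as follows: active = gene knockdowns whose robust z-score for IL-1 alpha signal is at least 2 or at most -2, so actives lie on both sides; inactive = the rest.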 The entries come from a sample that favours actives as a whole.
Assay: Components of the Cytosolic LPS Sensing Pathway: Gene Identification via Genome-wide siRNA Screen;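 also: robust z of the log signal after scaling to non-targeting control siRNA wells of the plate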
Settings: RAW264.7 macrophages, IL-1a HTRF, actives lie on both sides, screened at 100 nM (by protocol), cells primed 5 h with Pam3CSK4 first
Procedure, shortened: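 IL-1a HTRF of supernatants after 24 hour LipidA transfection of Pam3CSK4-primed (5 hours) RAW264.7 cells, 48h post-siRNA transfection (100 nM). Scores: percent of plate negative-control median, then log-based robust z-score.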
In the case of GGACAAUGAAGAUUUGGAATT against Ush2a, the z-score is reported as -0.669 (inactive). For GGAACCUAAACGAACAAGGTT against Col6a2, the z-score was 2.18 (active). With CCUCAUCGACAUAAUGAUUTT against Samhd1 the z-score was -0.0182 (inactive). In the case of GGUAAUGGCUCACUUAAUATT against Malt1, the z-score is reported as -0.427 (inactive). In the case of GCUCUUGAAAUUUCACUCUTT against Ide, the z-score is reported as 2.1 (active). In the case of GGUUGUGACUACACUAUGGTT against Zfp456, the z-score is reported as -1.7 (inactive). In the case of UUGGUUCAACCUCAUCAUATT against Olfr869, the z-score is reported as 2.07 (active). For GGUUCUUUCCAAACAAGAGTT against Evc, the z-score was 1.1 (inactive). In the case of CCUGUGCUCUUAUUAUCAATT against Rpp14, the z-score is reported as 0.693 (inactive). With GGCUGGAGAAAAUGAUGAATT against Rwdd1 the z-score was -0.267 (inactive). With GGAACUUCCCUAUAGUGAATT against Hdac3 the z-score was -1.52 (inactive). In the case of GCAUUCAUACAUGUAACAGTT against Wdr70, the z-score is reported as 0.336 (inactive). With CCCUUUCGACAGAUUAGACTT against Zfp69 the z-score was -1.23 (inactive). With CCCUGCUCUCACUUGUUUATT against Olfr643 the z-score was -0.446 (inactive). With CCAUUUUUACCUACAUCCATT against Olfr452 the z-score was 2.43 (active). For GGAACUGAUUGAAAACAUCTT against Syce2, the z-score was 2.97 (active). For GGCGAAAGUGCUUUUCCUGTT against Gbp8, the z-score was 1.03 (inactive). For GGUUAAAGGUCAGAUUUAGTT against Dapk2, the z-score was 2.54 (active). In the case of GCCUCACAGAUUGAUAAUATT against Akt3, the z-score is reported as -1.23 (inactive). In the case of CCUUCAGUGGUUUGAACCGTT against Dnd1, the z-score is reported as 2.59 (active). With GGGAUCAGAGAUAUAGCCATT against Vmn1r192 the z-score was -1.74 (inactive). For GGUCACAAAGAAGAAUCACTT against Heg1, the z-score was -2.31 (active). In the case of GGACCAUUCUGAAGAGCAGTT against Il5ra, the z-score is reported as 0.867 (inactive). In the case of GGUGUAAAGUAAUCAAGGCTT against Dbx2, the z-score is reported as 0.453 (inactive). For GGGUUCGAGGAAAAGGAAGTT against Acsf3, the z-score was 0.65 (inactive). For GCCAUGGGUCUCAGAAAGATT against Zxda, the z-score was -0.247 (inactive). In the case of GGCCUGAAGGGAAAGAUUUTT against Rbbp4, the z-score is reported as -0.721 (inactive). For GGAUCAUUCUGUGAACAAGTT against Ly6h, the z-score was 1.52 (inactive). In the case of “GGUUCUGAACCAGCUGGAGTT against Chd3”, the z-score is reported as 2.72 (active). In the case of GCUAUUGGGACUUAGAACATT against Slc26a9, the z-score is reported as 0.191 (inactive). With GCAAAAGUUCCAAAAAUCCTT against Cryba1 the z-score was 0.0525 (inactive). For GGAGCUCUCGAAGGAUUGUTT against Eda2r, the z-score was -0.768 (inactive). In the case of GGAAUUCUUAGCCAAUGCCTT against Gas2l1, the z-score is reported as 0.396 (inactive). With GGCCAAGCACGAUAAAUACTT against Stub1 the z-score was -1.08 (inactive). With GGAGACAUAUGAGACUCUGTT against Fcer1g the z-score was 0.156 (inactive). With GCUCCUAAAAAGGCUCUUUTT against H2ac18 the z-score was -0.463 (inactive). In the case of GGAACCGCUGAUGCUUAAGTT against Ctsl, the z-score is reported as -0.726 (inactive). In the case of GGAAAAAGAGUCCUUCAUGTT against Minar2, the z-score is reported as 1.19 (inactive). With CCUAGUCCCUCUGUCUCUUTT against Kctd13 the z-score was -1.79 (inactive). In the case of CGACUCCCACCUUUAGGAGTT against Nkx2-5, the z-score is reported as 2.5 (active). In the case of GGUCUUACGCAAAACGGUCTT against Csf1r, the z-score is reported as 2.86 (active). In the case of GGAAUGUCUAUCACAAUGGTT against Vmn1r230, the z-score is reported as 1.78 (inactive). In the case of GGGUUUCUGUUUGAUUCCATT against Gria1, the z-score is reported as -0.747 (inactive). In the case of CGGCUUUGAAGUGGUGUAUTT against Smad9, the z-score is reported as 1.66 (inactive). For GGAGCUCUUGGAUAUAAAATT against Eif4enif1, the z-score was 0.223 (inactive). In the case of CCUGAACAUGAGUUAAAAGTT against Lmo4, the z-score is reported as 0.156 (inactive). For GGAGCUCCAUGACAUGUUUTT against Stx3, the z-score was -0.37 (inactive). With GGCCUGUUUUUGCAUUUUATT against 9030612E09Rik the z-score was -0.0316 (inactive). For GGAAUGUGAGCUUAUCAUATT against Tlr1, the z-score was -0.965 (inactive). For GGGAACAGCAUGAAGGAAGTT against Krt78, the z-score was 0.688 (inactive). With GCAAAUGCACACUCUAGGATT against Ptprn2 the z-score was -0.0741 (inactive). For CCCAGAUGGAUUUUUGCAUTT against Gm10413, the z-score was 0.102 (inactive). With GGUUGACAACACAUCUGCUTT against Ugt2b34 the z-score was -0.766 (inactive). In the case of CCUAAUCUCUUGUAGGUAUTT against AU018091, the z-score is reported as 1.03 (inactive). For CGUUUGACACUUUUGCCUUTT against Mid1, the z-score was 1.09 (inactive). With GGGUGUGAGGGAUUUCAUCTT against Ndufa2 the z-score was 2.22 (active). For GGAAAAAUGGGAGUUUGAATT against Ccdc83, the z-score was -0.291 (inactive). With GCGUGAACGGAUAAAAAAUTT against Figla the z-score was 1.09 (inactive). In the case of CCAUCCCAUUUAAUGGAUGTT against Olfr1257, the z-score is reported as 1.09 (inactive). With GGGAUUUCUUACCCUGUUUTT against Prr7 the z-score was -0.222 (inactive). For GCUAUUUGACUUGUUGUAATT against Rab30, the z-score was 0.269 (inactive). For GGAAGAGCAUAAAAUGUCATT against Trps1, the z-score was -0.695 (inactive). With GCAUAUGGAUAAGAUUGUUTT against Efr3a the z-score was -0.363 (inactive). In the case of CGGCUAGAUGAUCCUACCUTT against Tsga13, the z-score is reported as -0.542 (inactive). In the case of GGAUUAGGUCAUUAUUAGGTT against Kcne3, the z-score is reported as -0.202 (inactive). In the case of GGGUCACAGAGGUUACCCATT against Col2a1, the z-score is reported as 1.25 (inactive). With GGAACCUUUCAGAAAUAUATT against Calhm5 the z-score was -0.53 (inactive). With GGAAACCAUCUUUGAACUUTT against Specc1l the z-score was 0.54 (inactive). For GGUUUUGAGUGAGAAAUGGTT against Plekhb2, the z-score was -0.414 (inactive).

Reference: PubChem BioAssay AID1508600 (Functional Genomics Laboratory (NCATS/FGL), 2020)
